Measurements as given in PubChem BioAssay AID588323 (National Center for Advancing Translational Sciences (NCATS), 2011).
Activity calls are given as the source filed them. A call without a number means that no potency is given here. Calls follow the shape of the dose curve; as a rule, active = well fitted curve in the direction sought with a large enough effect; inconclusive = small, poorly fitted or top-dose-only effect, or another doubt; inactive = no such curve, though single readings can be large or run the other way.

Test: Confirmatory Assay to Find Inhibitors of T. brucei phosphofructokinase: Cytotoxictity in MRC5
Details: cell viability; Potency: MRC5 cytotoxicity; series mostly up to 46.1 µM
Description: Various species of the protozoan family Trypanosomatidae are responsible for a range of serious human diseases in tropical and subtropical areas of the world. […] Many of the disorders caused by trypanosomatids are fatal if left untreated, but most currently used drugs are inefficient and toxic.
Oxidative metabolism involving the mitochondrial tricarboxylic acid cycle and oxidative phosphorylation are repressed in these parasites, and recent RNA interference (RNAi) experiments have shown that even partial depletion of certain individual glycolytic enzymes can lead to the death of cultured parasites. One such glycolytic enzyme, phosphofructokinase (PFK), catalyzes the formation of fructose-1,6-bisphosphate (F1,6BP) and ADP from fructose-6-phosphate (F6P) and ATP, and in many metabolic circumstances makes an important contribution to the control of flux through the glycolytic pathway. As a specific glycolytic target, PFK is particularly attractive as it catalyzes the first irreversible step in glycolysis, and structural and kinetic studies have shown very substantial and essential differences from corresponding host enzymes, allowing for the discovery of parasite-selective inhibitors.
Confirmed qHTS active compounds were tested for toxicity against the MRC-5 human lung fibroblast cell lines. This line havs historically been used as representative human cells in in vitro Trypanosoma assays, and so provide a relevant surrogate for human cells in testing Tb PFK inhibitor toxicity.
NIH Chemical Genomics Center [NCGC]
NIH Molecular Libraries Probe Centers Network [MLPCN]
Assay Submitter (PI): Malcom Walkinshaw, University of Edinburg
MRC5 cells were dispensed into white solid 1536-microwell plates in 5 uL media (high glucose DMEM, 10% FBS) with a Thermo Multidrop. The plates were incubated at 37 degrees Celsius for 2 hours, and subsequently treated with compounds using the Kalypsys pin tool, delivering 23 nL of test compounds to each well. The plates were then incubated for an additional 72 hours at 37 degrees Celsius. Cytotoxicity was assessed by adding 2.5 uL of Cell-Titer Glo (Promega, Madison, WI) via Multidrop, incubating at room temperature for 10 min and reading luminescence on the Perkin Elmer ViewLux using a 1 second exposure and 1x binning. DMSO-treated cells were included as negative control, while media-only wells were used as a positive control equivalent to 100% cell toxicity for the sake of data normalization.
In the case of Cc1cc(NS(=O)(=O)c2ccc(NC(=O)Cc3ccc(Cl)cc3Cl)cc2)no1, the Potency is reported as “inactive”. For Cc1cc(N(C)S(=O)(=O)c2ccc(NC(=O)Cc3ccc(Cl)c(Cl)c3)cc2)no1, the Potency was 31.5 µM (active). In the case of O=C(Cc1ccc(Cl)c(Cl)c1)Nc1ccc(S(=O)(=O)Nc2ccon2)cc1, the Potency is reported as “inactive”. In the case of CCOC(=O)c1cccc(NS(=O)(=O)c2ccc(NC(=O)Cc3ccc(Cl)c(Cl)c3)cc2)c1, the Potency is reported as “inactive”. In the case of Cc1cc(NC(=O)c2ccc(NC(=O)Cc3ccc(Cl)c(Cl)c3)cc2)no1, the Potency is reported as “inactive”. With Cc1cc(NS(=O)(=O)c2ccc(NC(=O)Cc3ccc(Cl)c(Cl)c3)cc2)n(C)n1 the Potency was “inactive”. In the case of Cc1cc(NS(=O)(=O)c2ccc(NC(=O)Cc3ccc(Cl)cc3)cc2)no1, the Potency is reported as “inactive”. With Cc1cc(NS(=O)(=O)c2ccc(NCCc3ccc(Cl)c(Cl)c3)cc2)no1 the Potency was “inactive”. With O=C(Cc1ccc(Cl)c(Cl)c1)Nc1ccc(S(=O)(=O)Nc2ccc(C(=O)O)cc2)cc1 the Potency was “inactive”. With COc1ccc(CC(=O)Nc2ccc(S(=O)(=O)Nc3cc(C)on3)cc2)cc1OC the Potency was “inactive”. For Cc1cc(NS(=O)(=O)CCNC(=O)Cc2ccc(Cl)c(Cl)c2)no1, the Potency was “inactive”. In the case of Cc1cc(NS(=O)(=O)c2ccc(NC(=O)Cc3ccc(Cl)c(C(F)(F)F)c3)cc2)no1, the Potency is reported as “inactive”. In the case of O=C(Cc1ccc(Cl)c(Cl)c1)Nc1ccc(S(=O)(=O)Nc2cncnc2)cc1, the Potency is reported as “inactive”. With Cc1cc(NS(=O)(=O)c2ccc(NC(=O)Cc3ccc4ccccc4c3)cc2)no1 the Potency was “inactive”. With Cc1cc(NS(=O)(=O)c2ccc(NC(=O)CCc3ccc(Cl)c(Cl)c3)cc2)no1 the Potency was “inactive”. For O=C(Cc1ccc(Cl)c(Cl)c1)Nc1ccc(S(=O)(=O)Nc2ccccc2)cc1, the Potency was “inactive”. In the case of O=C(Cc1ccc(Cl)c(Cl)c1)Nc1ccc(S(=O)(=O)O)cc1, the Potency is reported as “inactive”. In the case of O=C(Cc1ccc(Cl)c(Cl)c1)Nc1ccc(S(=O)(=O)Nc2cccc(O)c2)cc1, the Potency is reported as “inactive”. In the case of COc1ccc(CC(=O)Nc2ccc(S(=O)(=O)Nc3cc(C)on3)cc2)cc1C, the Potency is reported as “inactive”. With Cc1cc(NS(=O)(=O)c2ccc(C(=O)NCc3ccc(Cl)c(Cl)c3)cc2)no1 the Potency was “inactive”. With Cc1cc(NS(=O)(=O)c2ccc(NC(=O)Cc3ccccc3)cc2)no1 the Potency was “inactive”. For Cc1cc(NC(=O)c2csc(NC(=O)Cc3ccc(Cl)c(Cl)c3)n2)no1, the Potency was “inactive”. With Cc1cc(NS(=O)(=O)c2ccc(NC(=O)Cc3ccc(C)c(F)c3)cc2)no1 the Potency was “inactive”. For Cc1cc(NS(=O)(=O)c2cccc(NC(=O)Cc3ccc(Cl)c(Cl)c3)c2)no1, the Potency was “inactive”. In the case of O=C(Cc1ccc(Cl)c(Cl)c1)Nc1ccc(S(=O)(=O)Nc2cccc(C(=O)O)c2)cc1, the Potency is reported as “inactive”. In the case of Cc1cc(N[S+](=O)([O-])c2ccc3cc(NC(=O)Cc4ccc(Cl)c(Cl)c4)ccc3c2)no1, the Potency is reported as “inactive”. With Cc1cc(NS(=O)(=O)c2ccc(N(C)C(=O)Cc3ccc(Cl)c(Cl)c3)cc2)no1 the Potency was “inactive”. In the case of Cc1cc(N[S+](=O)([O-])c2ccc(NC(=O)Cc3ccc(Cl)nc3)cc2)no1, the Potency is reported as “inactive”. For Cc1cc(NS(=O)(=O)C2CCN(C(=O)Cc3ccc(Cl)c(Cl)c3)CC2)no1, the Potency was “inactive”. In the case of Cc1cc(NS(=O)(=O)c2ccc(NC(=O)Cc3ccc(C)c(C)c3)cc2)no1, the Potency is reported as “inactive”. For Cc1cc(NS(=O)(=O)c2ccc(NC(=O)Cc3ccc(Cl)c(Cl)c3)cc2)no1, the Potency was “inactive”. For Cc1cc(NS(=O)(=O)c2ccc(NC(=O)Cc3ccc(Cl)c(F)c3)cc2)no1, the Potency was “inactive”. With Cc1cc(NS(=O)(=O)c2ccc(NC(=O)Cc3cccc(Cl)c3)cc2)no1 the Potency was “inactive”. With Cc1cc(NS(=O)(=O)c2ccc(NS(=O)(=O)Cc3ccc(Cl)c(Cl)c3)cc2)no1 the Potency was “inactive”. In the case of Cc1cc(NS(=O)(=O)c2ccc(NC(=O)Cc3ccc(Cl)c(Cl)c3)cc2)on1, the Potency is reported as “inactive”. With Cc1cc(NS(=O)(=O)c2ccc(NC(=O)c3ccc(Cl)c(Cl)c3)cc2)no1 the Potency was “inactive”. In the case of Cc1cc(NS(=O)(=O)Cc2ccc(NC(=O)Cc3ccc(Cl)c(Cl)c3)cc2)no1, the Potency is reported as “inactive”. In the case of O=C(Cc1ccc(Cl)c(Cl)c1)Nc1ccc(S(=O)(=O)Nc2ccn[nH]2)cc1, the Potency is reported as “inactive”. In the case of Cc1cc(NS(=O)(=O)c2ccc(NC(=O)C(C)(C)c3ccc(Cl)c(Cl)c3)cc2)no1, the Potency is reported as “inactive”.
